# Laboratory results reported in publication PMC11006913.
# Experiments:
# Experiment in all cases: PBM; 200 nM protein, PBS
# Settings in all cases: dsDNA, one strand shown
# NKX3-2 [1] = biological target: NKX3-2 (Homo sapiens, UniProt P78367 192-278, P234S)
# NKX3-2 [2] = biological target: NKX3-2 (Homo sapiens, UniProt P78367 192-278)
# NKX2-5 = NKX2-5 (Homo sapiens, UniProt P52952 125-210)
# HOXB6 = HOXB6 (Homo sapiens, UniProt P17509 132-218)
# HOXA2 = HOXA2 (Homo sapiens, UniProt O43364 129-215)
# ALX3 = ALX3 (Homo sapiens, UniProt O95076 139-225, N203S)
# PRRX1 = PRRX1 (Homo sapiens, UniProt P54821 80-166)
# PRRX1, sequence (P54821 80-166): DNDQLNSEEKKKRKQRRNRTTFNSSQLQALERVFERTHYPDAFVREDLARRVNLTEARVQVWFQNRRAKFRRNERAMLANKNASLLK
# NKX3-2 (Homo sapiens, UniProt P78367 192-278), sequence (P78367 192-278): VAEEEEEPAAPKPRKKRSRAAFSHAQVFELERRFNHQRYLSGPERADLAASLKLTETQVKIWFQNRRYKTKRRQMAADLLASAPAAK
# NKX3-2 (Homo sapiens, UniProt P78367 192-278, P234S), sequence (P78367 192-278 P234S): as the sequence (P78367 192-278) above, with P43S counted along it
# HOXB6, sequence (P17509 132-218): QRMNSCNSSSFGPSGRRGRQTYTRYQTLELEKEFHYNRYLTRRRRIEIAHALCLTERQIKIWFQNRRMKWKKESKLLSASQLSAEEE
# ALX3, sequence (O95076 139-225 N203S): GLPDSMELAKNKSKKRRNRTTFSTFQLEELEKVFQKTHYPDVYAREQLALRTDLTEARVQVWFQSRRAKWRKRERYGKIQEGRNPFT
# HOXA2, sequence (O43364 129-215): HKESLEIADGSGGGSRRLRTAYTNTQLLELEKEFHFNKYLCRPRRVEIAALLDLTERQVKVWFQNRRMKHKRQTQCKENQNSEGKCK
# NKX2-5, sequence (P52952 125-210): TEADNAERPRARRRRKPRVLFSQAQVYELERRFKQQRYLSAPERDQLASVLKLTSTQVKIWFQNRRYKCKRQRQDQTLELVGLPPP
sequence,measurement,setting,value
GAGCTAGC,binding signal,NKX3-2 [1],"10.7 upbm affinity estimate (log intensity, higher = more binding, comparable within an allelic series)"
same,binding signal,NKX3-2 [2],"10.7 upbm affinity estimate (log intensity, higher = more binding, comparable within an allelic series)"
CCGCCGAA,binding signal,NKX3-2 [1],"10.4 upbm affinity estimate (log intensity, higher = more binding, comparable within an allelic series)"
same,binding signal,NKX3-2 [2],"10.4 upbm affinity estimate (log intensity, higher = more binding, comparable within an allelic series)"
AAGTGGGA,binding signal,NKX3-2 [1],"12.6 upbm affinity estimate (log intensity, higher = more binding, comparable within an allelic series)"
same,binding signal,NKX3-2 [2],"12.6 upbm affinity estimate (log intensity, higher = more binding, comparable within an allelic series)"
GGCTCCCC,binding signal,NKX3-2 [1],"10.6 upbm affinity estimate (log intensity, higher = more binding, comparable within an allelic series)"
same,binding signal,NKX3-2 [2],"10.6 upbm affinity estimate (log intensity, higher = more binding, comparable within an allelic series)"
AAAAGGGT,binding signal,NKX3-2 [1],"11.5 upbm affinity estimate (log intensity, higher = more binding, comparable within an allelic series)"
same,binding signal,NKX3-2 [2],"11.6 upbm affinity estimate (log intensity, higher = more binding, comparable within an allelic series)"
CGCGGTAC,binding signal,NKX3-2 [1],"10.8 upbm affinity estimate (log intensity, higher = more binding, comparable within an allelic series)"
same,binding signal,NKX3-2 [2],"10.8 upbm affinity estimate (log intensity, higher = more binding, comparable within an allelic series)"
AAAGTGGA,binding signal,NKX3-2 [1],"12.6 upbm affinity estimate (log intensity, higher = more binding, comparable within an allelic series)"
same,binding signal,NKX3-2 [2],"12.6 upbm affinity estimate (log intensity, higher = more binding, comparable within an allelic series)"
CCTCTTAC,binding signal,NKX3-2 [1],"12.1 upbm affinity estimate (log intensity, higher = more binding, comparable within an allelic series)"
same,binding signal,NKX3-2 [2],"12.2 upbm affinity estimate (log intensity, higher = more binding, comparable within an allelic series)"
ACCAAGAG,binding signal,NKX3-2 [1],"11.7 upbm affinity estimate (log intensity, higher = more binding, comparable within an allelic series)"
same,binding signal,NKX3-2 [2],"11.8 upbm affinity estimate (log intensity, higher = more binding, comparable within an allelic series)"
GCCGAGCC,binding signal,NKX3-2 [1],"10.8 upbm affinity estimate (log intensity, higher = more binding, comparable within an allelic series)"
same,binding signal,NKX3-2 [2],"10.7 upbm affinity estimate (log intensity, higher = more binding, comparable within an allelic series)"
GGGCGGAA,binding signal,NKX3-2 [1],"10.7 upbm affinity estimate (log intensity, higher = more binding, comparable within an allelic series)"
same,binding signal,NKX3-2 [2],"10.7 upbm affinity estimate (log intensity, higher = more binding, comparable within an allelic series)"
CCCACTTC,binding signal,NKX3-2 [1],"12.7 upbm affinity estimate (log intensity, higher = more binding, comparable within an allelic series)"
same,binding signal,NKX3-2 [2],"12.8 upbm affinity estimate (log intensity, higher = more binding, comparable within an allelic series)"
AAACCGCG,binding signal,NKX3-2 [1],"10.5 upbm affinity estimate (log intensity, higher = more binding, comparable within an allelic series)"
same,binding signal,NKX3-2 [2],"10.5 upbm affinity estimate (log intensity, higher = more binding, comparable within an allelic series)"
CCCACGGG,binding signal,NKX3-2 [1],"10.3 upbm affinity estimate (log intensity, higher = more binding, comparable within an allelic series)"
same,binding signal,NKX3-2 [2],"10.3 upbm affinity estimate (log intensity, higher = more binding, comparable within an allelic series)"
CGGGTTAG,binding signal,NKX3-2 [1],"10.5 upbm affinity estimate (log intensity, higher = more binding, comparable within an allelic series)"
same,binding signal,NKX3-2 [2],"10.5 upbm affinity estimate (log intensity, higher = more binding, comparable within an allelic series)"
CGGTTACC,binding signal,NKX3-2 [1],"10.6 upbm affinity estimate (log intensity, higher = more binding, comparable within an allelic series)"
same,binding signal,NKX3-2 [2],"10.5 upbm affinity estimate (log intensity, higher = more binding, comparable within an allelic series)"
AGACCACT,binding signal,NKX3-2 [1],"12 upbm affinity estimate (log intensity, higher = more binding, comparable within an allelic series)"
same,binding signal,NKX3-2 [2],"12.1 upbm affinity estimate (log intensity, higher = more binding, comparable within an allelic series)"
CGACGGCC,binding signal,NKX3-2 [1],"10.7 upbm affinity estimate (log intensity, higher = more binding, comparable within an allelic series)"
same,binding signal,NKX3-2 [2],"10.6 upbm affinity estimate (log intensity, higher = more binding, comparable within an allelic series)"
GCCCTCAA,binding signal,NKX3-2 [1],"11.6 upbm affinity estimate (log intensity, higher = more binding, comparable within an allelic series)"
same,binding signal,NKX3-2 [2],"11.7 upbm affinity estimate (log intensity, higher = more binding, comparable within an allelic series)"
ACCGAACC,binding signal,NKX3-2 [1],"10.6 upbm affinity estimate (log intensity, higher = more binding, comparable within an allelic series)"
same,binding signal,NKX3-2 [2],"10.7 upbm affinity estimate (log intensity, higher = more binding, comparable within an allelic series)"
ACACACCG,binding signal,NKX3-2 [1],"10.6 upbm affinity estimate (log intensity, higher = more binding, comparable within an allelic series)"
same,binding signal,NKX3-2 [2],"10.6 upbm affinity estimate (log intensity, higher = more binding, comparable within an allelic series)"
GAGTGACA,binding signal,NKX3-2 [1],"11.4 upbm affinity estimate (log intensity, higher = more binding, comparable within an allelic series)"
same,binding signal,NKX3-2 [2],"11.5 upbm affinity estimate (log intensity, higher = more binding, comparable within an allelic series)"
AAGTAGGT,binding signal,NKX3-2 [1],"11.7 upbm affinity estimate (log intensity, higher = more binding, comparable within an allelic series)"
same,binding signal,NKX3-2 [2],"11.8 upbm affinity estimate (log intensity, higher = more binding, comparable within an allelic series)"
AACCAGCC,binding signal,NKX3-2 [1],"10.4 upbm affinity estimate (log intensity, higher = more binding, comparable within an allelic series)"
same,binding signal,NKX3-2 [2],"10.4 upbm affinity estimate (log intensity, higher = more binding, comparable within an allelic series)"
ACTTACTG,binding signal,NKX3-2 [1],"11.6 upbm affinity estimate (log intensity, higher = more binding, comparable within an allelic series)"
same,binding signal,NKX3-2 [2],"11.7 upbm affinity estimate (log intensity, higher = more binding, comparable within an allelic series)"
GCCCGGCC,binding signal,NKX3-2 [1],"10.3 upbm affinity estimate (log intensity, higher = more binding, comparable within an allelic series)"
same,binding signal,NKX3-2 [2],"10.2 upbm affinity estimate (log intensity, higher = more binding, comparable within an allelic series)"
CCCCCAAA,binding signal,NKX3-2 [1],"10.7 upbm affinity estimate (log intensity, higher = more binding, comparable within an allelic series)"
same,binding signal,NKX3-2 [2],"10.7 upbm affinity estimate (log intensity, higher = more binding, comparable within an allelic series)"
ATCCGAGC,binding signal,NKX3-2 [1],"10.6 upbm affinity estimate (log intensity, higher = more binding, comparable within an allelic series)"
same,binding signal,NKX3-2 [2],"10.6 upbm affinity estimate (log intensity, higher = more binding, comparable within an allelic series)"
AGCATTCC,binding signal,NKX3-2 [1],"10.4 upbm affinity estimate (log intensity, higher = more binding, comparable within an allelic series)"
same,binding signal,NKX3-2 [2],"10.4 upbm affinity estimate (log intensity, higher = more binding, comparable within an allelic series)"
CTAAAGGC,binding signal,NKX3-2 [1],"10.5 upbm affinity estimate (log intensity, higher = more binding, comparable within an allelic series)"
same,binding signal,NKX3-2 [2],"10.6 upbm affinity estimate (log intensity, higher = more binding, comparable within an allelic series)"
AGTGGAGA,binding signal,NKX3-2 [1],"11.7 upbm affinity estimate (log intensity, higher = more binding, comparable within an allelic series)"
same,binding signal,NKX3-2 [2],"11.7 upbm affinity estimate (log intensity, higher = more binding, comparable within an allelic series)"
AGAAGAGG,binding signal,NKX3-2 [1],"11.6 upbm affinity estimate (log intensity, higher = more binding, comparable within an allelic series)"
same,binding signal,NKX3-2 [2],"11.7 upbm affinity estimate (log intensity, higher = more binding, comparable within an allelic series)"
CAAAGAGG,binding signal,NKX3-2 [1],"11.9 upbm affinity estimate (log intensity, higher = more binding, comparable within an allelic series)"
same,binding signal,NKX3-2 [2],"12 upbm affinity estimate (log intensity, higher = more binding, comparable within an allelic series)"
AGCACTTC,binding signal,NKX3-2 [1],"12.4 upbm affinity estimate (log intensity, higher = more binding, comparable within an allelic series)"
same,binding signal,NKX3-2 [2],"12.4 upbm affinity estimate (log intensity, higher = more binding, comparable within an allelic series)"
CCACTCAG,binding signal,NKX3-2 [1],"12.6 upbm affinity estimate (log intensity, higher = more binding, comparable within an allelic series)"
same,binding signal,NKX3-2 [2],"12.7 upbm affinity estimate (log intensity, higher = more binding, comparable within an allelic series)"
CTCTAGAG,binding signal,NKX3-2 [1],"10.9 upbm affinity estimate (log intensity, higher = more binding, comparable within an allelic series)"
same,binding signal,NKX3-2 [2],"10.9 upbm affinity estimate (log intensity, higher = more binding, comparable within an allelic series)"
GAGTAGAC,binding signal,NKX3-2 [1],"11.6 upbm affinity estimate (log intensity, higher = more binding, comparable within an allelic series)"
same,binding signal,NKX3-2 [2],"11.6 upbm affinity estimate (log intensity, higher = more binding, comparable within an allelic series)"
ACCAACGC,binding signal,NKX3-2 [1],"10.7 upbm affinity estimate (log intensity, higher = more binding, comparable within an allelic series)"
same,binding signal,NKX3-2 [2],"10.7 upbm affinity estimate (log intensity, higher = more binding, comparable within an allelic series)"
GCCTGACC,binding signal,NKX3-2 [1],"10.6 upbm affinity estimate (log intensity, higher = more binding, comparable within an allelic series)"
same,binding signal,NKX3-2 [2],"10.6 upbm affinity estimate (log intensity, higher = more binding, comparable within an allelic series)"
AAAGTGGG,binding signal,NKX3-2 [1],"12.4 upbm affinity estimate (log intensity, higher = more binding, comparable within an allelic series)"
same,binding signal,NKX3-2 [2],"12.6 upbm affinity estimate (log intensity, higher = more binding, comparable within an allelic series)"
AAGTGACG,binding signal,NKX3-2 [1],"11.7 upbm affinity estimate (log intensity, higher = more binding, comparable within an allelic series)"
same,binding signal,NKX3-2 [2],"11.9 upbm affinity estimate (log intensity, higher = more binding, comparable within an allelic series)"
GCCGTGCC,binding signal,NKX3-2 [1],"10.6 upbm affinity estimate (log intensity, higher = more binding, comparable within an allelic series)"
same,binding signal,NKX3-2 [2],"10.6 upbm affinity estimate (log intensity, higher = more binding, comparable within an allelic series)"
ACTCTGAT,binding signal,NKX3-2 [1],"11.5 upbm affinity estimate (log intensity, higher = more binding, comparable within an allelic series)"
same,binding signal,NKX3-2 [2],"11.6 upbm affinity estimate (log intensity, higher = more binding, comparable within an allelic series)"
GCCCCCGA,binding signal,NKX3-2 [1],"10.4 upbm affinity estimate (log intensity, higher = more binding, comparable within an allelic series)"
same,binding signal,NKX3-2 [2],"10.4 upbm affinity estimate (log intensity, higher = more binding, comparable within an allelic series)"
GAGACCGC,binding signal,NKX3-2 [1],"10.7 upbm affinity estimate (log intensity, higher = more binding, comparable within an allelic series)"
same,binding signal,NKX3-2 [2],"10.7 upbm affinity estimate (log intensity, higher = more binding, comparable within an allelic series)"
GCCGGCGC,binding signal,NKX3-2 [1],"10.3 upbm affinity estimate (log intensity, higher = more binding, comparable within an allelic series)"
same,binding signal,NKX3-2 [2],"10.3 upbm affinity estimate (log intensity, higher = more binding, comparable within an allelic series)"
CACTCTCG,binding signal,NKX3-2 [1],"11.9 upbm affinity estimate (log intensity, higher = more binding, comparable within an allelic series)"
same,binding signal,NKX3-2 [2],"12 upbm affinity estimate (log intensity, higher = more binding, comparable within an allelic series)"
AGCCTGGA,binding signal,NKX3-2 [1],"10.6 upbm affinity estimate (log intensity, higher = more binding, comparable within an allelic series)"
same,binding signal,NKX3-2 [2],"10.6 upbm affinity estimate (log intensity, higher = more binding, comparable within an allelic series)"
AAGAGTGG,binding signal,NKX3-2 [1],"12.5 upbm affinity estimate (log intensity, higher = more binding, comparable within an allelic series)"
same,binding signal,NKX3-2 [2],"12.7 upbm affinity estimate (log intensity, higher = more binding, comparable within an allelic series)"
AAGGGCCT,binding signal,NKX3-2 [1],"11.9 upbm affinity estimate (log intensity, higher = more binding, comparable within an allelic series)"
same,binding signal,NKX3-2 [2],"12 upbm affinity estimate (log intensity, higher = more binding, comparable within an allelic series)"
AATTGACC,binding signal,NKX2-5,"10.6 upbm affinity estimate (log intensity, higher = more binding, comparable within an allelic series)"
GGTTAATA,binding signal,HOXB6,"10.9 upbm affinity estimate (log intensity, higher = more binding, comparable within an allelic series)"
ATAATGTG,binding signal,HOXB6,"11.1 upbm affinity estimate (log intensity, higher = more binding, comparable within an allelic series)"
AAATACCA,binding signal,HOXA2,"9.01 upbm affinity estimate (log intensity, higher = more binding, comparable within an allelic series)"
AGTATCTA,binding signal,HOXB6,"10.2 upbm affinity estimate (log intensity, higher = more binding, comparable within an allelic series)"
ATTTTTTA,binding signal,HOXB6,"10.4 upbm affinity estimate (log intensity, higher = more binding, comparable within an allelic series)"
GCATAGTA,binding signal,HOXB6,"9.78 upbm affinity estimate (log intensity, higher = more binding, comparable within an allelic series)"
CTATATTA,binding signal,ALX3,"8.73 upbm affinity estimate (log intensity, higher = more binding, comparable within an allelic series)"
AAAAGAAT,binding signal,PRRX1,"11 upbm affinity estimate (log intensity, higher = more binding, comparable within an allelic series)"
AATATCAA,binding signal,PRRX1,"11.7 upbm affinity estimate (log intensity, higher = more binding, comparable within an allelic series)"
CATTATGA,binding signal,HOXB6,"11 upbm affinity estimate (log intensity, higher = more binding, comparable within an allelic series)"
CCCTCAAA,binding signal,NKX3-2 [2],"11.6 upbm affinity estimate (log intensity, higher = more binding, comparable within an allelic series)"
ATCATAAT,binding signal,HOXB6,"11.2 upbm affinity estimate (log intensity, higher = more binding, comparable within an allelic series)"
